Source: PubChem (National Center for Advancing Translational Sciences (NCATS))
An excerpt weighted towards active compounds, which were near 9.4% of everything screened.
Pf growth 96h – Primary qHTS for delayed death inhibitors of the malarial parasite plastid, 96 hour incubation; Potency, µM (top dose mostly 28.7 µM), without a hit: top-dose activity change, negative = inhibition, usual class: inhibitors; hit rate 6.9% among 320,000; AID 504834, 2011; P. falciparum luciferase reporter growth, 96 h; note: % is set by controls: 0 for no effect and ±100 for the full control effect
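Readout is luminescence from an integrated firefly luciferase in P. falciparum. Red cells, 2% hematocrit and 0.05% parasitemia final, were cultured with compound through two parasite generations (96 hours) at 37 C, 5% CO2.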
SARS PLpro yeast – qHTS of Yeast-based Assay for SARS-CoV PLP; S. cerevisiae expressing SARS-CoV PLpro, growth rescue; Potency, µM (doses to about 32.9 µM), for inactives: top-dose activity, positive = growth rescue, most hits filed as activators; hit rate 0.19% among 330,000; AID 485353, 2010; calls by dose curve; note: 0% is about no effect; nearly all actives have a fitted effect of over 55% in size
AMA1 RON2 block – qHTS for Inhibitors of AMA1-RON; Towards Development of Antimalarial Drug Lead: Primary Screen. Plasmodium falciparum AMA1 (3D7) - RON2 peptide interaction. AlphaScreen AMA1-biotinylated RON2 peptide binding. Potency, µM (top dose mostly 58.2 µM), for the others: at the highest dose activity change, negative = inhibition, usual class: inhibitors. hit rate 0.2% among 360,000. AID 720542, 2013;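 note: 0% = vehicle wells and -100% = peptide control; nearly all actives have a fitted effect of over 45% in size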
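AMA1 (3D7) with his tag at 25 nM final met compounds first, then biotinylated RON2 peptide at 25 nM; detection used donor plus acceptor beads, 10 µg/mL apiece, read by AlphaScreen after 30 min at room temperature.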
Pf growth 48h – Primary qHTS for delayed death inhibitors of the malarial parasite plastid, 48 hour incubation | P. falciparum luciferase growth in erythrocytes, 48 h | Potency, µM (top dose mostly 28.7 µM), for inactives: at the highest dose activity change, negative = inhibition, most hits filed as inhibitors | hit rate 5.9% among 310,000; note: % is set by controls: 0 for no effect and ±100 for the full control effect
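Luciferase-expressing parasites in RBCs, 2% Hct / 0.1% parasitemia final; RPMI 1640 + 0.5% Albumax; 37 C, 5% CO2, one generation; luminescence read-out, lower signal = inhibition.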
An asterisk follows results filed as active; [ ] = remark or other dose. Unless noted, calls come from the whole dose curve; as a rule, active = well fitted curve in the direction sought with a large enough effect; inconclusive = small, poorly fitted or top-dose-only effect, or another doubt; inactive = no such curve, though single readings can be large; an effect the other way counts as inactive or inconclusive. Potency is the fitted concentration of half-maximal effect.

How did COc1ccc(-c2cnc(SCC(=O)Nc3ccc4c(c3)OCO4)n2Cc2ccco2)cc1 do in these assays?
SARS PLpro yeast: 2%; AMA1 RON2 block: 14µM*

How did CCCCN(CCCC)c1cn[nH]c(=O)c1Cl do in these assays?
Pf growth 96h: inconclusive; SARS PLpro yeast: 9%; AMA1 RON2 block: 6%; Pf growth 48h: inconclusive

How did CCOc1cc(CN2CCC(CO)(Cc3cccc(C(F)(F)F)c3)CC2)ccc1OC do in these assays?
Pf growth 96h: 10µM*; SARS PLpro yeast: 0%; AMA1 RON2 block: -6%; Pf growth 48h: inconclusive

Results for CCN1CCN(Cc2ccc(NC(=O)c3ccc(C)c(NC(=O)c4nccn4C)c3)cc2C(F)(F)F)CC1 ?
Pf growth 96h: -25%; SARS PLpro yeast: 1%; AMA1 RON2 block: 45%; Pf growth 48h: inconclusive

What do the screens show for `Cc1ccsc1C(=O)C1CCCN(Cc2cccn2-c2ccc(Cl)cn2)C1` (configuration not stated)?
Pf growth 96h: inconclusive; SARS PLpro yeast: -1%; AMA1 RON2 block: -2%; Pf growth 48h: 3.7µM*

How did CCc1c(C)[nH]n(-c2nc(-c3ccccc3)cs2)c1=O do in these assays?
Pf growth 96h: 5%; SARS PLpro yeast: -1%; AMA1 RON2 block: 44%; Pf growth 48h: 2%

Results for COc1ccc2nc(N=Nc3c(O)ccc4ccccc34)sc2c1 ?
Pf growth 96h: 8%; SARS PLpro yeast: 6%; Pf growth 48h: 12%

Results for CCN1C(=NCCCOC(C)C)N[C@@H](CCc2ccccc2)[C@H](C(=O)NCCCOC(C)C)[C@H]1C ?
Pf growth 96h: 4.7µM*; SARS PLpro yeast: inconclusive; AMA1 RON2 block: -4%; Pf growth 48h: 4.7µM*

How did CC(=O)c1ccc(N2CCN(C(=O)c3cc4c(-c5ccccc5F)nn(C)c4s3)CC2)cc1 do in these assays?
Pf growth 96h: inconclusive; SARS PLpro yeast: -4%; AMA1 RON2 block: -8%

How did CCOc1ccc(/C=N/Nc2cc(N3CCOCC3)nc(C)n2)c(O)c1 do in these assays?
Pf growth 96h: 6.6µM*; SARS PLpro yeast: -2%; AMA1 RON2 block: 35%; Pf growth 48h: -7%

How did CCC(C)Sc1nc2c(c(=O)[nH]c(=O)n2C)n1Cc1ccccc1Cl (configuration not stated) do in these assays?
Pf growth 96h: inconclusive; SARS PLpro yeast: -4%; AMA1 RON2 block: -1%; Pf growth 48h: 12µM*

What do the screens show for `Cc1cc(C)c2nc(C)cc(N/N=C/c3ccc(O)cc3)c2c1`?
Pf growth 96h: -2%; SARS PLpro yeast: 0%; AMA1 RON2 block: -24%; Pf growth 48h: 0.13µM*

What do the screens show for `CCOC(=O)c1c(C)[nH]c(N=Nc2ccccc2)c1C`?
Pf growth 96h: 9%; SARS PLpro yeast: -27%; AMA1 RON2 block: 13µM*

How did CCCCCCNc1nc(OC)nc(N2CC3CC(C2)c2cccc(=O)n2C3)n1 (configuration not stated) do in these assays?
Pf growth 96h: 5%; SARS PLpro yeast: 0%; AMA1 RON2 block: -3%; Pf growth 48h: 8.3µM*

Results for Cc1ccccc1OCC(=O)NNC=O ?
Pf growth 96h: inconclusive; SARS PLpro yeast: -3%; AMA1 RON2 block: 45%; Pf growth 48h: -4%

Results for CCC(=O)c1c[nH]c(C(=O)N2CCN(c3ccccc3)CC2)c1 ?
Pf growth 96h: -4%; SARS PLpro yeast: 0%; AMA1 RON2 block: -21%; Pf growth 48h: 0%

What do the screens show for `C=CCc1ccc(OC)cc1`?
Pf growth 96h: 53%; SARS PLpro yeast: 0%; AMA1 RON2 block: 9%; Pf growth 48h: 17%

Results for C#CCOCCOCCOCCNc1nc(N2CCN(C(=O)[C@H](CCC(=O)O)n3cc(C(N)[C@H](C)CC)nn3)CC2)nc(N2CCN(C(=O)[C@H](Cc3ccc(O)cc3)n3cc(C(N)[C@H](C)CC)nn3)CC2)n1 (some centres not stated) ?
Pf growth 96h: 7%; SARS PLpro yeast: 0%; AMA1 RON2 block: 13%; Pf growth 48h: 0%

Results for COc1ccc(C(=O)N2CCN(Cc3ccc4c(c3)OCO4)CC2)cc1OC ?
Pf growth 96h: 9.3µM*; SARS PLpro yeast: 8%; AMA1 RON2 block: -15%; Pf growth 48h: -4%

How did Cc1ccc(C=C2C(=O)c3ccccc3C2=O)s1 do in these assays?
Pf growth 96h: 12µM*; SARS PLpro yeast: -28%; AMA1 RON2 block: inconclusive

How did Cc1ccc(N(CC(=O)NCc2ccccc2Cl)S(=O)(=O)c2c(C)noc2C)cc1 do in these assays?
Pf growth 96h: inconclusive; SARS PLpro yeast: 1%; AMA1 RON2 block: -8%; Pf growth 48h: inconclusive

What do the screens show for `CCCCCOc1ccc(CSCCNC(=S)Nc2ccccc2)cc1`?
Pf growth 96h: 10µM*; SARS PLpro yeast: 12%; AMA1 RON2 block: 0%; Pf growth 48h: inconclusive

Results for Cc1ccc(SC2=C(N(C)C)C(=O)c3ccccc3C2=O)cc1 ?
AMA1 RON2 block: 8.9µM*

Results for COc1c(C)cc(C(=O)C2CCCN(Cc3cccc(O)c3)C2)cc1C (configuration not stated) ?
Pf growth 96h: 1%; SARS PLpro yeast: inconclusive; AMA1 RON2 block: -5%; Pf growth 48h: 12µM*

What do the screens show for `CCCCSc1nc2c(c(C(F)(F)F)c1C#N)CCC2`?
Pf growth 96h: inconclusive; SARS PLpro yeast: 5%; AMA1 RON2 block: 45%

What do the screens show for `COCC(O)Cn1ccnc1N=Nc1ccccc1` (configuration not stated)?
AMA1 RON2 block: 2%

Results for C/C(CC(=O)Nc1cc(C)ccn1)=N\NC(=O)c1ccccc1C ?
Pf growth 96h: 6%; SARS PLpro yeast: 1%; AMA1 RON2 block: 61%; Pf growth 48h: 15%

How did C=CCn1cc(C(=O)NCCOC)c(=O)c2cc(S(=O)(=O)N3CCCCCC3)ccc21 do in these assays?
Pf growth 96h: inconclusive; SARS PLpro yeast: -1%; AMA1 RON2 block: -3%; Pf growth 48h: inconclusive

Results for CC(C)C[C@@H](CNCC(=O)[C@H](Cc1c[nH]c2ccccc12)NC(=O)c1[nH]cnc1C(=O)N[C@@H](C)CN)NC(=O)c1nc[nH]c1C(=O)N[C@@H](C)C(=O)O ?
AMA1 RON2 block: 43%

What do the screens show for `CN(C)c1ccc(/C=C/c2nnnn2-c2ccccc2)cc1`?
Pf growth 96h: 13µM*; SARS PLpro yeast: 19%; AMA1 RON2 block: inconclusive; Pf growth 48h: 196%

How did COc1cc(OC)c(-c2sc(Nc3ccccc3)n[n+]2-c2ccc(F)cc2)cc1OC do in these assays?
Pf growth 96h: 20%; SARS PLpro yeast: -1%; AMA1 RON2 block: -2%; Pf growth 48h: 11%

Results for CC(=O)c1c(C)[nH]c(C(=O)CSc2nnc(-c3ccccc3)n2Cc2ccc3c(c2)OCO3)c1C ?
SARS PLpro yeast: -1%; AMA1 RON2 block: -6%; Pf growth 48h: inconclusive

How did Cc1ccc(C(=O)NCCCNc2ccccc2[N+](=O)[O-])cc1 do in these assays?
Pf growth 96h: 38%; SARS PLpro yeast: -1%; AMA1 RON2 block: -24%; Pf growth 48h: 9%
